This is a sample that favours compounds with a hit; in the whole collection about 2.2% have one here.
IL1B NFkB pot – enhancers of NFkB p65 translocation in HUVEC – imaging, IL-1B stimulus, high-content imaging, primary screen. HUVEC IL-1B NFkB p65 nuclear translocation imaging. activation, % at 2 µM. 94,000 tested, 0.3% active. AID 819, 2007;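 active = activation above 40%, about the mean plus 3 SD, also judged a hit on visual image review; inconclusive = activation above 40% but not a hit on visual review; inactive = activation not above 40% and no visual hit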;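 also: percent activation is computed from the nuclear over cytoplasmic p65 intensity ratio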
IL1B cytotox – cytotoxicity in IL-1B stimulated HUVEC, primary screen, cytotoxicity control for IL-1B NFkB translocation project, imaging, Hoechst nuclear count, IL-1B stimulus; 94,000 tested, 0.41% active; cell count reduction, % at 2 µM; HUVEC cell count loss;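 active = cell count reduction more than 3 SD above the screen-wide mean, cut at about 70% in these data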;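 also: normalized per plate to untreated control cells as the no-loss baseline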
Pyk2 oligo antag – antagonists of Pyk2 self-association, primary screen, Q293 cells, FERM NanoBiT luminescence, HTS; Protein-tyrosine kinase 2-beta (Homo sapiens), Q14289; stronger effect = lower value; z-score (the deposit names both 25 µM and 10 µM); 99,000 tested, 0.83% active;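 active = Z-score of -3 or lower, scaled per plate to the spread of control and sample wells; inactive = z-score above -3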;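 also: negative z-score means lost luminescence so less FERM oligomerization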
Target sequence (Q14289 whole entry, looked up): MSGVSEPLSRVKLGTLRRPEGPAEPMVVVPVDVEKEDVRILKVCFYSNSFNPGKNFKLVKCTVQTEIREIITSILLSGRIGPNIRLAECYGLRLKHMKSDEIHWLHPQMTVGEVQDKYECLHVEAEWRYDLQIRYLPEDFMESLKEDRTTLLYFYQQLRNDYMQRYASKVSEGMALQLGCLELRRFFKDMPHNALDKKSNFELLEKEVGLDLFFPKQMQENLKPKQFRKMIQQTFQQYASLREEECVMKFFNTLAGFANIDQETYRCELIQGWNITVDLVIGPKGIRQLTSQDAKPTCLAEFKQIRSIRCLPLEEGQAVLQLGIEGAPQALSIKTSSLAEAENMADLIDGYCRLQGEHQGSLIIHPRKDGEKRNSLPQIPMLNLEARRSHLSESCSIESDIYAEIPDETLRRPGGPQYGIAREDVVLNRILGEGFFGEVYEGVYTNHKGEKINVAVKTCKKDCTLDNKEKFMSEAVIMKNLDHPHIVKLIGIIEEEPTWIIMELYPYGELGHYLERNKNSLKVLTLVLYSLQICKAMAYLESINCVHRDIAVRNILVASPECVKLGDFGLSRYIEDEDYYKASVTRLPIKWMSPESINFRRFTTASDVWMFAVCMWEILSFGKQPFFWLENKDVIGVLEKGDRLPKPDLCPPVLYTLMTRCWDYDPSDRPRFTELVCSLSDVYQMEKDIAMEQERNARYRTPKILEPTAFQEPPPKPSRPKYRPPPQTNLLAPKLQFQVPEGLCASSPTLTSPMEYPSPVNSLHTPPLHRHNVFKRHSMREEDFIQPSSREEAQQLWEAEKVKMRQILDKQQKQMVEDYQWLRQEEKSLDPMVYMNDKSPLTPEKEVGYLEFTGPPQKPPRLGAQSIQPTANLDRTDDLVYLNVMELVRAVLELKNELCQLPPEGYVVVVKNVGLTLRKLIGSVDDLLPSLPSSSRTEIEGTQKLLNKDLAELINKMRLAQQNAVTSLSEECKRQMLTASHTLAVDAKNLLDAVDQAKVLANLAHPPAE
NFkB transloc inh – inhibitors of IL-1B driven NFkB p65 nuclear import, primary screen, imaging, HUVEC, IL-1B stimulus, high-content imaging | inhibition, % at 2 µM | 94,000 tested, 0.43% active | HUVEC IL-1B NFkB p65 nuclear translocation imaging;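 active = inhibition above about 30% together with a positive call from visual inspection of the well image, limit read from the data; inconclusive = inhibition above a set limit but visual check negative; inactive = inhibition not above a set limit, visual check negative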;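 also: nuclear over cytoplasmic p65 intensity ratio measured by imaging; 0% = IL-1B stimulated DMSO wells and 100% = unstimulated DMSO wells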
PLK1 PBD inh – Plk1 polo box domain binding inhibitors, primary screen, biochemical, fluorescence polarization | Plk1 PBD phosphopeptide binding | Serine/threonine-protein kinase PLK1 (Homo sapiens), P53350 | inhibition, %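 (tested at about 20 µM)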 | AID 693, 2007 | 97,000 tested, 0.13% active; in the data active = inhibition above about 34%, passing the limit was not always enough
PLK1 kinase inh – human PLK1 kinase inhibitors, primary screen, biochemical, TR-FRET. recombinant PLK1 kinase, TR-FRET peptide phosphorylation. 97,000 tested, 0.53% active. inhibition, % at 10 µM. Serine/threonine-protein kinase PLK1 (Homo sapiens), P53350;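 active = inhibition of 50% or more in the single-concentration screen; inactive = inhibition below 50%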;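 also: 0% = DMSO max control and 100% = H-89 dihydrochloride min control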
* marks the source's active call; other numbers are inactive results; ? = inconclusive; . = not tested or not shown.

SMILES	IL1B NFkB pot	IL1B cytotox	Pyk2 oligo antag	NFkB transloc inh	PLK1 PBD inh	PLK1 kinase inh
Cc1cccc(N2C(=S)N=C(Nc3c(C)cccc3C)C23CCOC(C)(C)C3)c1 (configuration not stated)	18	-2	0.24	-18	10	7
COc1ccc(/C=N/NC(N)=S)cc1OC(=O)c1cccc2ccccc12	18	-12	-0.95	-18	-7	-7
CC(=O)Nc1ccc(NC(=O)CSCCc2ccccn2)cc1	-49	-7	1.4	49*	-12	-14
Cc1ccc(S(=O)(=O)NCCCN2CCOCC2)c(C)c1	.	.	0.27	.	.	.
Cc1noc(C(=O)N2CC3(C)CC2CC(C)(C)C3)c1Cl (configuration not stated)	.	.	.	.	12	70*
COc1ccc(OC(C)C(=O)NCc2cccnc2)cc1 (configuration not stated)	-13	93*	-0.1	13	21	-3
Nc1[nH]nc2nc(N3CCOCC3)nc(-c3ccccc3)c12	-12	6	-0.67	12	-7	68*
CC(=O)Nc1ccc(S(=O)(=O)NCC(=O)OCC(=O)N2CCN(c3ccccc3)CC2)cc1	.	.	-0.83	.	.	.
CCc1nnc(NC(=O)CCC(=O)N2CCCC2)s1	79*	21	0.35	-79	23	-5
COC(=O)C(Cc1ccc(O)cc1)NC(=O)c1ccccc1 (configuration not stated)	-2	-47	-0.39	2	-13	-23
O=C(O)c1ccc(C(=O)O)c(C(=O)c2ccccc2)c1	-19	80*	0.68	19	-9	2
CC(C)n1nc(C(=O)OCC(=O)c2c[nH]c3ccccc23)c2ccccc2c1=O	8	0	-3.6*	-8	12	1
CCn1cc(C(=O)OCc2ccccc2)c(=O)c2ccc(C)nc21	16	-9	-0.04	-16	-5	0
Cc1csc(NC(=O)c2ccccc2C(=O)O)n1	-25	86*	-0.27	25	16	-10
CCC(C(=O)NCc1ccccc1OC)n1nc(C)n2c(cc3occc32)c1=O (configuration not stated)	9	3	1.8	-9	6	-9
C=CCCCCCCCCC(=O)NNC1=CC(=O)CC(C)(C)C1	6	-8	2	-6	-4	-11
O=C(CN(Cc1ccccc1F)C(=O)Cn1nnc(-c2cccs2)n1)NC1CCCCC1	8	-1	0.1	-8	17	3
CCN(CC)C(=O)CSc1nc(N)c(C#N)c(-c2cccs2)c1C#N	0	14	-1.7	0	0	4
Cc1cccnc1NC(=O)CSc1nnc(Cc2ccccc2)o1	37	-5	1.2	-37	11	-8
O=C(c1cn(-c2ccccc2)nc1-c1ccc(F)cc1)N1CCOCC1	.	.	-0.48	.	.	.
CCOc1ccc(-c2csc(N)c2C(=O)OC)cc1	6	21	-0.25	-6	15	-4
O=C(Nc1sc2c(c1C(=O)NCc1cccnc1)CCCC2)c1ccco1	5	-22	-2	-5	7	-3
Cc1sc2ncn(CCn3cnc4sc(C)c(C)c4c3=O)c(=O)c2c1C	-57	9	2	57*	0	-7
CCOc1ccccc1N(CC(=O)OC)S(C)(=O)=O	-98	71*	0.54	98*	-13	-8
CCOc1ccc(N(CC(=O)NC(C)CC)S(=O)(=O)c2c(C)noc2C)cc1 (configuration not stated)	.	.	.	.	18	63*
SMILES	IL1B NFkB pot	IL1B cytotox	Pyk2 oligo antag	NFkB transloc inh	PLK1 PBD inh	PLK1 kinase inh
COc1ccc(Cl)cc1NC(=O)CC(C)c1ccccc1 (configuration not stated)	-97	80*	-0.36	97*	-5	3
O=C1c2ccccc2-c2onc3ccc(NCCCn4ccnc4)c1c23	14	16	.	-14	35	68*
COc1cc(C2Nn3c(nnc3-c3ccccc3OC)S2)ccc1O (configuration not stated)	-4	-39	0.62	4	-10	6
O=C(CN1CCCCCC1)N1c2ccccc2C=Cc2ccccc21	-31	3	0.13	31*	4	-8
CC1(C)CC(=O)C2=C(C1)Oc1ncn(Cc3ccco3)c(=N)c1C2c1ccccc1 (configuration not stated)	3	11	-1.1	-3	-17	-14
Cc1c(C(=O)NCc2ccco2)oc2ccc(S(=O)(=O)N3CCC4(CC3)OCCO4)cc12	-32	-2	0.55	32*	13	-6
CCCCn1c(=O)[nH]c(=O)c2c1nc(-c1ccsc1)n2Cc1ccccc1	6	14	-3.1*	-6	9	-7
CCSc1nc(N)c(C#N)c(-c2ccccc2Cl)c1C#N	-6	27	-3.7*	6	19	-40
O=C(Nc1ccc(F)cc1)c1cccc2c1C(=O)N(Cc1ccccn1)C2	-10	94*	0.11	10	-2	-11
COc1ccc(CN2CN=C(Nc3nc4ccccc4s3)NC2)cc1	-4	-9	0.17	4	10	-10
CCc1nnc(NC(=O)CN2CCN(c3ccc(Cl)cc3)CC2)s1	?	-27	.	-45	9	-13
CCOC(=O)c1nn(-c2ccc(F)cc2)c(-c2ccccc2)c1C(=O)c1ccccc1	12	15	-3.1*	-12	-21	-7
Cc1ccc(OCC(=O)Nc2sc3c(c2C#N)CCC3)cc1C	-1	-10	0.5	1	7	-3
COc1ccc2c(c1)C1(Nc3ccccc3-c3nc4ccccc4n31)C(=O)N2C (configuration not stated)	-7	5	-3.1*	7	-11	-6
O=C(NC1CCCC1)C(c1ccccc1)N(C(=O)c1ccno1)c1ccccc1 (configuration not stated)	-46	73*	-1.9	46*	2	-4
Cc1ccccc1-c1noc(CCC(=O)NCC2CCCO2)n1 (configuration not stated)	4	84*	0.47	-4	-12	0
Cc1cc(C)c2nc(C(F)(F)F)nc(NCCCN3CCCC3=O)c2c1	-31	0	-1.3	31*	-26	-9
COc1ccc(-c2oc(NC(=O)CCl)c(C#N)c2-c2ccc(OC)cc2)cc1	38	-136	-0.63	-38	0	-11
Cc1cc(Cl)c(S(=O)(=O)N2CCN(c3ccccc3)CC2)cc1OCC(N)=O	6	2	-0.35	-6	-10	-10
Cc1ccc(C)c(/C(O)=C2\C(=O)C(=O)N(CCCN3CCOCC3)C2c2cccnc2)c1 (configuration not stated)	9	-5	0.04	-9	-12	-8
Cc1ccc(-c2cc(-c3nnc(SCC(=O)NCC(C)C)n3N)c3ccccc3n2)cc1	43*	-2	0.66	-43	2	-15
CCn1c(CNc2nc3ccccc3n2C(C)C)nc2ccccc21	-62	-9	1.4	62*	6	-3

Compound activity (PubChem BioAssay)
